Source: PubChem BioAssay (several laboratories)
LEDGF integ inh – blocks HIV-1 LEDGF/p75-dependent DNA integration; inhibition, % at 3.7 µM; 0.64% of 370,000 active; TR-FRET IN-LEDGF/p75 DNA integration, Eu/Cy5;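 active = inhibition above the screen-wide mean plus 3 SD, cut at about 13% in these data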;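 also: signal is the Cy5 over europium emission ratio at 671 and 618 nm; 0% = plate median of compound wells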
rCAG RNA binder – molecules binding r(CAG) RNA repeats; 1.3% of 370,000 active; inhibition, % at 3 µM; r(CAG) RNA repeat, TO-PRO-1 dye displacement fluorescence;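 active = inhibition above the plate cutoff, the mean of all test compounds on that plate plus 3 SD, cut at about 35% in these data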;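 also: 0% = DMSO alone and 100% = 100 µM mitoxantrone as full dye displacement; higher means more dye released from RNA so lower well fluorescence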
DNMT1 inh – DNMT1 (human) enzyme inhibition; inhibition (reported as % activation of signal), % at 10 µM; P26358; 0.83% of 360,000 active; DNMT1 molecular beacon, Hinp1I cleavage, fluorescence; in the data active = inhibition above about 50%
Target sequence (P26358 504-1616 limits assumed): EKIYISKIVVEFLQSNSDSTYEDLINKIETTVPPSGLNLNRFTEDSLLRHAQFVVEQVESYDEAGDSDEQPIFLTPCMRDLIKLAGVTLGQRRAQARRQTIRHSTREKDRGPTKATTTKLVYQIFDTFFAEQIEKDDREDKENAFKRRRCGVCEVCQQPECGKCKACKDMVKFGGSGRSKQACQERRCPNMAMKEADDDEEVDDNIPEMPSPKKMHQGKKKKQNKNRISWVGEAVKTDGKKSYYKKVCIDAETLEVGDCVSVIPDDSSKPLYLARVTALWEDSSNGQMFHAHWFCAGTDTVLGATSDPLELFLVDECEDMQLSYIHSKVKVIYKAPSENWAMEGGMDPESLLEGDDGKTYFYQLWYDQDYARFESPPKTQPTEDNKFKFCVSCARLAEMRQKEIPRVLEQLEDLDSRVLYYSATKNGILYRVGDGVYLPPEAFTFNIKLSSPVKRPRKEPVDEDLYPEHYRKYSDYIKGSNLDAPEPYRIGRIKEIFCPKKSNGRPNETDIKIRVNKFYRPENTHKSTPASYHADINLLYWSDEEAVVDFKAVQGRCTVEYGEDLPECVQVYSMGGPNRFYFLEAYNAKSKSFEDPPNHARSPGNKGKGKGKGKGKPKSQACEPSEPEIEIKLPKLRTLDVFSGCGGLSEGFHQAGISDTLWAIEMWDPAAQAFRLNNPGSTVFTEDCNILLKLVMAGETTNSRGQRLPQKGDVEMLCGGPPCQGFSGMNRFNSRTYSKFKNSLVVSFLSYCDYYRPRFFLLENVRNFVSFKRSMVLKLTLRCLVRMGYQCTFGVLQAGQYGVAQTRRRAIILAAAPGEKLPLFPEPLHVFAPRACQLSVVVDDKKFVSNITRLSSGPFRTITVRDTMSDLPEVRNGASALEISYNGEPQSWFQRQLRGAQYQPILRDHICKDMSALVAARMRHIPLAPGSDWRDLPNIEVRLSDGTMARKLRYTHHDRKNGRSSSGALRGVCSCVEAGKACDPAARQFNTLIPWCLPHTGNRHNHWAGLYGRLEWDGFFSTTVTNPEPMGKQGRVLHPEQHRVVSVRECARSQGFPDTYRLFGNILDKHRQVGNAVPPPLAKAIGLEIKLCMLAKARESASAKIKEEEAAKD
MBD2 DNA inh – inhibitors of human MBD2 binding to methylated oligonucleotide | TR-FRET | AID 686964 | 0.31% of 370,000 active | inhibition, % at 4.4 µM; in the data active = inhibition above about 13%
UHRF1 binding – human UHRF1 methylated DNA binding inhibitors. Q96T88. UHRF1 binding to methylated oligo, TR-FRET. inhibition, % at 4.4 µM. 0.75% of 370,000 active. AID 687016; in the data active = inhibition above about 21%;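 also: UHRF1 SRA domain binding a hemimethylated CpG hairpin DNA probe; 0% = median of test compound wells and 100% = reference inhibitor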
PG9 Ab binder – PG9 antibody binding by small molecule; TR-FRET gp120-PG9 antibody binding; inhibition, % at 6.7 µM; 0.43% of 360,000 active; AID 624416; in the data active = inhibition above about 8.5%
rCAG binder conf – r(CAG) RNA repeat binding, confirmation | AID 652065 | TO-PRO-1 dye displacement fluorescence | inhibition, % at 3 µM | 70% of 4,300 active | shares compounds with rCAG RNA binder;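 active = inhibition above a per-plate cutoff, the mean inhibition of sample wells plus 3 SD, cut at about 35% in these data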;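 also: loss of TO-PRO-1 fluorescence as compound displaces dye from 1x1 AA loop RNA; 0% = DMSO only wells and 100% = 100 µM mitoxantrone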
DNA CAG counter – disrupts DNA CAG TO-PRO-1 complex, flagging rCAG hits. shares compounds with rCAG RNA binder. d(CAG) DNA oligo TO-PRO-1 dye displacement, fluorescence. inhibition, % at 3 µM. 94% of 4,300 active. AID 652068;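 active = inhibition above its plate's cutoff, the mean test-well inhibition plus 3 SD, cut at about 4.8% in these data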;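 also: 0% = DNA dye mix with DMSO and 100% = 100 µM mitoxantrone; hits displace the dye from DNA and so lower well fluorescence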
* hit, by the source's call; / = no result given. Rows were chosen to be rich in hits. Some 3.5% of all compounds tested hit in one or more screens of this group.

SMILES	LEDGF integ inh	rCAG RNA binder	DNMT1 inh	MBD2 DNA inh	UHRF1 binding	PG9 Ab binder	rCAG binder conf	DNA CAG counter
Cc1nnc(SCC(=O)Nc2cc(S(=O)(=O)N3CCOCC3)ccc2C)s1	-2	-1	0	0	-1	-1	/	/
O=C(CCN1C(=O)/C(=C/c2ccc(Cl)cc2)SC1=S)NC1C=CS(=O)(=O)C1 (configuration not stated)	-4	2	4	0	2	1	/	/
CCOC(=O)CC(=O)CSc1nc2c(sc(=S)n2-c2ccccc2)c(=O)[nH]1	2	41*	0	3	-1	-1	21	5.8*
COc1ccc(C(=O)Nc2ccc(S(=O)(=O)Nc3cnc4ccccc4n3)cc2)cc1	2	46*	-4	-1	-8	-1	28	5.7*
Cc1nc2ccc(S(=O)(=O)Nc3ccc(-c4nc5cccnc5s4)cc3)cc2s1	1	53*	-8	3	-2	-1	42*	12*
Cc1ccc(S(=O)(=O)NCc2ccccc2)cc1C(=O)NCC(=O)Nc1c(C)cccc1C	-1	3	-4	6	1	2	/	/
CCN(c1ccc(C)cc1C)S(=O)(=O)c1nnc(NC(=O)c2ccco2)s1	-1	59*	8	2	-2	-1	45*	14*
CC(C)C(Nc1ncnc2c1oc1ccccc12)C(=O)O (configuration not stated)	6	2	-4	6	5	1	/	/
Cc1nc2c(C(=O)NCCC(C)C)c[nH]n2c(=O)c1Cl	4	37*	20	2	0	-3	36*	8.2*
COc1ccccc1/C=C1\SC(=S)N(C(C(=O)O)c2ccccc2)C1=O (configuration not stated)	4	67*	2	-3	-7	0	67*	27*
CC(C)NC(=O)N[C@H]1CC[C@H](CC(=O)NCc2ccc(Oc3ccccc3)cc2)O[C@@H]1CO	-5	1	/	4	4	1	/	/
CCCCCCC=C1CCC(CN2CCCC2)C1=O (configuration not stated)	4	4	16	2	5	2	/	/
O=[N+]([O-])c1cc(S(=O)(=O)Nc2cccc(C(F)(F)F)c2)ccc1-n1nnc2ccccc21	0	78*	-16	-3	0	-1	69*	33*
O=C(O)/C(=C\c1ccc(F)cc1)c1ccc(-c2ccccc2)cc1	7	38*	3	-6	-1	-1	40*	9.7*
COc1ccc(Cc2nc3ccc(C(=O)NCC4COCCO4)cc3o2)cc1 (configuration not stated)	0	-6	0	-2	4	-2	/	/
Cc1ccc(-c2csc(NC(=O)c3ccccc3F)c2C(=O)O)cc1	3	42*	0	1	1	0	29	4.6*
COc1cccc(C2Nc3c(F)cc(Br)cc3C3C=CCC32)c1OC (configuration not stated)	0	-1	-36	1	-2	-1	/	/
O=S(=O)(NC1=NCCCCC1)c1ccc2sc(NS(=O)(=O)c3ccc4ccccc4c3)nc2c1	-7	56*	-7	5	-6	0	63*	28*
O=C(Nc1nnc(-c2ccccc2Cl)o1)c1nc2ccccc2s1	-14	40*	9	0	-2	-1	47*	13*
COC(=O)c1nn(-c2cccc(C)c2)c2nnc(Cc3ccc(C)cc3)c(=O)n12	-1	-1	8	-2	-3	0	/	/
NC(=O)N/N=C/c1cn(-c2ccccc2)nc1-c1cccs1	-3	6	-6	-4	-2	-1	/	/
COc1cc(C=Nn2c(-c3cc(-c4ccccc4)n[nH]3)n[nH]c2=S)ccc1OC(C)=O	0	58*	/	2	-1	/	44*	13*
Cc1ccc(NC(=O)c2ccc(S(=O)(=O)NCC3CCCO3)cc2)cc1 (configuration not stated)	4	5	0	5	6	-2	/	/
COC(=O)c1c(C)[nH]c(C)c1-c1ccc(C)cc1	-1	43*	-3	-1	0	1	2	1
Cc1nc2c(C)c(C)c(C)c(C)c2nc1C	5	3	0	-2	2	-1	/	/
SMILES	LEDGF integ inh	rCAG RNA binder	DNMT1 inh	MBD2 DNA inh	UHRF1 binding	PG9 Ab binder	rCAG binder conf	DNA CAG counter
Cc1cccc(CN(C)C[C@H]2OCc3cnnn3CCCC(=O)N([C@@H](C)CO)C[C@@H]2C)c1	-6	0	10	0	0	-1	/	/
Cc1sc2nc(SCc3ccc(C(=O)O)cc3)n(Cc3ccco3)c(=O)c2c1C	2	55*	0	3	-3	1	57*	20*
O=C(O)c1cccc(N2C(=O)/C(=C/c3ccc(SCc4ccc(Cl)cc4)o3)SC2=S)c1	60*	67*	84*	40*	89*	-2	88*	61*
O=C(Nc1cc(Cl)ccc1C(=O)O)c1ccc(CN2C(=O)c3ccccc3C2=O)cc1	-1	59*	-1	0	1	-1	85*	72*
Cc1ccc(S(=O)(=O)NCC2CN(S(=O)(=O)c3ccc(C)cc3)c3ccccc3C(=O)N2c2ccc(F)cc2)cc1 (configuration not stated)	7	/	/	-1	12	/	/	/
Cc1ccc(C)c(OCc2cc(C(=O)NC(c3ccccn3)C(F)(F)F)no2)c1 (configuration not stated)	4	-4	-3	-2	0	-3	/	/
COc1ccc(C(=O)Nc2ccc(C(=O)O)cc2NC(=O)c2ccc(OC)cc2)cc1	0	36*	-1	-2	-1	1	20	3
CC(=O)N1CCN(C(=O)CCn2nnc3ccccc32)CC1	-2	0	/	-3	-1	/	/	/
COc1ccc(Nc2nc3ccccc3nc2NS(=O)(=O)c2ccc(NC(C)=O)cc2)cc1	-3	80*	-5	2	1	-3	60*	21*
CCc1nc(N)c(C#N)c(-c2ccncc2)c1C	-5	1	-1	-6	-3	1	/	/
COc1cc(/C=C2/C(=N)N3N=C(CC(=O)N4CCOCC4)SC3=NC2=O)ccc1OCc1ccc(F)cc1	11	36*	-1	5	9	-2	77*	35*
CCOC(=O)C1CCN(CC(O)COCc2ccc(Cl)cc2)CC1 (configuration not stated)	-1	-8	0	3	-3	0	/	/
Cc1ccc(NC(=O)C2OCCc3ccccc32)cc1 (configuration not stated)	-10	-5	0	1	0	0	/	/
C=CCOc1ccc(Br)cc1/C=C1\NC(=S)N(C(C)=O)C1=O	3	66*	0	-11	-8	2	49*	15*
Cc1ccc(-n2[nH]c(C)c(C=Nc3ccc(S(=O)(=O)Nc4nccs4)cc3)c2=O)cc1C	1	56*	-10	-2	-8	-2	75*	38*
